According to ChEMBL document CHEMBL1157539, “Thousands of chemical starting points for antimalarial lead identification” (Nature, 2010):

Columns and labels:
Type in all cases: functional
Plasmodium falciparum [1] = test: GSK_TCMDC: Inhibition of Plasmodium falciparum 3D7 in whole red blood cells, using parasite LDH activity as an index of growth. Test compounds present at 2uM
Plasmodium falciparum [2] = test: GSK_TCMDC: Inhibition of Plasmodium falciparum Dd2 in whole red blood cells, using parasite LDH activity as an index of growth. Test compounds present at 2uM
HepG2 = test: GSK_TCMDC: Percent inhibition of human HepG2 cell line. Test compounds present at 10uM.

| SMILES | Inhibition (Plasmodium falciparum [1]) [%] | Inhibition (Plasmodium falciparum [2]) [%] | Inhibition (HepG2) [%] |
| --- | --- | --- | --- |
| O=C(O)C(F)(F)F.O=c1ccc2ccc(F)c3c2n1CC3CN1CCC(NCc2cccc(-c3cccs3)c2)CC1 (stereo not drawn) | 100 | 75 | 17 |
| Cc1cc(Nc2ncc3c(n2)N(C2CCC2)CC3)ccc1N1CCN(C)CC1.Cl | 100 | 100 | 27 |
| CCN(c1ccccc1)S(=O)(=O)c1ccc(OC)c(NC(=O)c2cccc(C(F)(F)F)c2)c1 | 90 | 70 | 9 |
| CCCNC(=O)CN1CN(c2ccccc2)C2(CCN(C(=O)c3ccc(C(C)(C)C)cc3)CC2)C1=O | 99 | 98 | 0 |
| CCCCCCc1cc2cc(-c3nc(-c4ccc(OC)cc4)cs3)c(=O)oc2cc1O | 97 | 93 | 45 |
| O=C(NC1CCN(Cc2ccccc2)CC1)c1ccc(-c2nc3cc(Cl)c(Cl)cc3[nH]2)s1 | 100 | 99 | 17 |
| CN(C)CCNCc1ccc(-c2ccc(-c3nc4ccccc4[nH]3)s2)cc1.O=C(O)C(F)(F)F | 100 | 100 | 0 |
| O=C(/C=C/c1ccc(Cl)c(Cl)c1)N1CCC(CCN2CCC(c3c[nH]c4ccncc34)CC2)CC1 | 100 | 70 | 13 |
| Cl.OC(CN1CCN(c2cccc(Cl)c2)CC1)C(c1ccccc1)c1ccccc1 (stereo not drawn) | 85 | 4 | 0 |
| Cc1ccc(C(=O)Nc2ccc(Nc3ccnc4cc(-c5ccncc5)ccc34)cc2O)cc1 | 97 | 100 | 14 |
| Br.c1ccc(-c2nc(Nc3ccncc3)sc2-c2ccccc2)cc1 | 97 | 18 | 0 |
| COc1ccccc1CCNc1nc(C)cc(N[C@@H](CC(C)C)C(=O)Nc2ccccc2)n1.O=C(O)C(F)(F)F | 100 | 76 | 16 |
| O=C(C=Cc1ccc(Cl)c(Cl)c1)NCCCCCN1CCC(CCNS(=O)(=O)c2ccc(F)cc2)CC1 | 88 | 0 | 36 |
| Clc1ccc(CNc2ccnc(NCc3cccnc3N3CCCC3)n2)c(Cl)c1 | 85 | 53 | 37 |
| CC(C)(C)NCCN(Cc1ccc(-c2ccc(C(F)(F)F)cc2)cc1)C(=O)Cn1c(SCc2ccc(F)cc2)nc(=O)c2c1CCC2.O=C(O)C(O)C(O)C(=O)O | 97 | 84 | 64 |
| CC(=O)c1ccc(NC(=O)Nc2ccc(N(C)c3ccnc(Nc4cccc(CS(C)(=O)=O)c4)n3)cc2)cc1 | 100 | 98 | 86 |

| SMILES | Inhibition (Plasmodium falciparum [1]) [%] | Inhibition (Plasmodium falciparum [2]) [%] | Inhibition (HepG2) [%] |
| --- | --- | --- | --- |
| COc1cc(/C=N/Nc2nc(Nc3ccccc3)nc(Nc3ccccc3)n2)ccc1OCc1ccccc1[N+](=O)[O-] | 98 | 18 | 8 |
| O=C(NC1CCN(c2ccnc(Nc3ccc(F)cc3)n2)C1)c1cc2ccccc2s1 (stereo not drawn) | 99 | 80 | 6 |
| COc1ccc2nccc([C@@H](O)CNCCCN(C)CCOc3cc(F)cc(F)c3)c2c1.O=C(O)C(=O)O | 99 | 58 | 11 |
| CCSc1ccc(C)cc1CON1C(N)=NC(N)=NC1(C)C.Cl | 94 | 96 | 66 |
| CN1CCCc2ccc(NC(=O)Nc3ccc(Cl)c(Cl)c3)cc2C1 | 89 | 22 | 0 |
| O=C(Nc1cccc(-c2ccc(-c3nc4cc(F)ccc4[nH]3)cc2)c1)Nc1ccc(Cl)c(Cl)c1 | 100 | 49 | 79 |
| Br.Clc1ccc(-c2nc(-c3ccncc3)c[nH]2)cc1Cl | 96 | 63 | 1 |
| O=C(NC1CCCCC1)C1CCCN(C(=O)c2ccc(O)c(-c3ccc(Cl)c(Cl)c3)c2)C1 (stereo not drawn) | 89 | 42 | 22 |
| CN(c1ccc(C(=O)N[C@@H](CCC(=O)O)C(=O)O)cc1)S(=O)(=O)c1ccc2nc(N)[nH]c(=O)c2c1 | 97 | 3 | 16 |
| N=C(N)NCCN(Cc1ccccc1)c1ccccc1 | 100 | 98 | 8 |
| CS(=O)(=O)CCNCc1cccc(-c2cc3nccc(Nc4ccc(Oc5ccccc5)cc4)c3cc2Cl)c1 | 100 | 82 | 2 |
| Cc1noc(-c2cccs2)c1C(=O)NC(C)c1cccc2ccccc12 (stereo not drawn) | 97 | 95 | 0 |
| CNC(=O)c1ccc2nc(-c3ccc(-c4ccccc4)cc3)n(CC3CCN(CC4CCCC4)CC3)c2c1.O=C(O)C(F)(F)F | 84 | 36 | 13 |
| O=S(=O)(Nc1ccc(CCN2CCCCC2CCN2CCCC2)cc1)c1ccc(-c2ccccc2)cc1 (stereo not drawn) | 98 | 18 | 18 |
| Cl.c1ccc2cc(CNCCCN3CCN(CCCNCc4ccc5ccccc5c4)CC3)ccc2c1 | 100 | 65 | 60 |
